Active and inactive are the calls of the source. Unless noted, how the calls were made is not given here.

In test [1] the test system is Wnt5a (protein binding on small-molecule microarray). In words: small molecules binding Wnt5a protein – biophysical, small-molecule microarray, 635/667 nm fluorescence, primary screen (AID 1142).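 Further: fluorescence read at 667 nm with signal to noise per printed feature.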 Particulars: 635 nm fluorescence, higher = more signal.
A short description of test [2]: ATP-based viability of Huh7 replicon cells – cell-based, CellTiter-Glo luminescence, basal, 48 h, cytotoxicity control for HCV replication inhibitor project, primary screen (AID 1143).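 Further: Huh7 hepatoma cells carrying a hepatitis C replication reporter with no stimulus; test concentration not given here.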 Particulars: higher = more signal, called active from +8 up or from −8 down. A general note: Replicon systems follow genome replication, usually without infectious particles.
Test [3] is described as follows: Pseudomonas biofilm growth suppression – PAO1 strain, BacTiter-Glo luminescence, LB-PBS, primary screen (AID 1144). Conditions: P. aeruginosa PAO1 biofilm, 12 h, higher = more signal.
Test [4] in a line: basal CRE-LacZ reporter activity in PC12 – cell-based, unstimulated, primary screen (AID 1145). Conditions: no forskolin, luminescence, 4.5 h, higher = more signal, called active from +8 up or from −8 down.
The nature of test [5]: forskolin-driven CRE-LacZ activity in PC12 – cell-based, CRE-LacZ reporter, forskolin-stimulated, primary screen (AID 1146).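 Further: PC12 cells with 6xCRE LacZ reporter stimulated by forskolin 10 µM; beta-galactosidase reporter signal reflecting CREB driven transcription.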 Particulars: luminescence, 4.5 h, higher = more signal, called active from +8 up or from −8 down.
The target in test [6] is Streptavidin (Streptomyces avidinii) (UniProt P22629). As to the kind of experiment: compounds binding control protein streptavidin – biophysical, small-molecule microarray, 635/667 nm fluorescence, artefact control for SMM compound annotation, primary screen (AID 1147).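 Further: signal reflects streptavidin binding to arrayed compounds as a control protein.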 Conditions: higher = more signal.
Chain of Streptavidin (Streptomyces avidinii) (P22629 whole entry, looked up): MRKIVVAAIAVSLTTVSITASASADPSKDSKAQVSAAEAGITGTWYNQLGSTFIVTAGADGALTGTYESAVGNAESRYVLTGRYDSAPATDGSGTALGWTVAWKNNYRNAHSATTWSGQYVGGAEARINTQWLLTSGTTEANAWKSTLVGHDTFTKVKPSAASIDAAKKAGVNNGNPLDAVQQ
Test [7] can be described thus: probe aInhba binding on compound microarray – biochemical, small-molecule microarray, 635/667 nm fluorescence, primary screen (AID 1148).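 Further: score merges 667nm spot fluorescence with signal-to-noise for antibody binding to printed compounds.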 Particulars: higher = more signal.
Test [8] concerns the target Torsin-1A (Homo sapiens) (UniProt O14656). In words: TOR1A wild-type binding on microarray – cell lysate, small-molecule microarray, lysate, 635/667 nm, primary screen (AID 1149). Particulars: COS7 hTOR1A-WT lysate, 635 nm fluorescence, higher = more signal.
The target is the same in test [9]. As to the kind of experiment: torsin A mutant lysate binding on microarrays – cell lysate, small-molecule microarray, COS7 lysate, 635/667 nm fluorescence, primary screen (AID 1150).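 Further: score pools 667 nm emission and signal to noise measuring lysate protein binding.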 Particulars: COS7 hTOR1A mutant lysate, 635 nm fluorescence, higher = more signal.
Test [10] relates to Sonic hedgehog protein (Shh). As to the kind of experiment: Sonic hedgehog microarray binding compounds – biochemical, small-molecule microarray, 635/667 nm fluorescence, primary screen (AID 1151).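 Further: Shh protein binding to compounds spotted on small-molecule microarray slides; score combines spot fluorescence intensity with signal-to-noise across triplicate slides.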 Conditions: 635 nm fluorescence, higher = more signal.
A short description of test [11]: optical density shifts of acrAB sulA E. coli – strain DRC41, OD650, 48 h, E. coli filamentation inducer project, primary screen (AID 1152).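 Further: E. coli MC1000 strain DRC41 lacking acrAB efflux pump and sulA.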 Particulars: higher = more signal, called active from +8 up or from −8 down.
Test [12] is described as follows: probe aLefty1 binding on compound microarray – biochemical, small-molecule microarray, 635/667 nm fluorescence, primary screen (AID 1153).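 Further: score merges spot fluorescence with signal-to-noise ratio from the scanned slide images.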 Particulars: higher = more signal.
A short description of test [13]: plasmodial surface anion channel blockers, osmotic lysis – cell-based, P. falciparum Indochina, OD700, 1 h, primary screen (AID 1154). Particulars: P. falciparum Indochina infected RBC osmotic lysis, higher = more signal, called active from +8 up or from −8 down.
A short description of test [14]: plasmodial surface anion channel blockers, osmotic lysis – cell-based, P. falciparum Indochina, OD700, 2 h, primary screen (AID 1155).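 Further: lysis reports solute entry through the parasite surface anion channel PSAC.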 Particulars: P. falciparum Indochina infected erythrocytes, higher = more signal, called active from +8 up or from −8 down.
Test [15] can be described thus: changes in parasitized red cell lysis, either direction – P. falciparum Indochina, OD700, 3 h, PSAC antagonist project, primary screen (AID 1156). Particulars: P. falciparum-infected erythrocytes, osmotic lysis, higher = more signal, called active from +8 up or from −8 down.
Test [16] can be described thus: plasmodial surface anion channel blockers, osmotic lysis – cell-based, P. falciparum Indochina, OD700, 18 h, primary screen (AID 1157). Conditions: P. falciparum Indochina infected erythrocytes, osmotic lysis OD700, 18 h; higher = more signal, called active from +8 up or from −8 down.
Test [17] is described as follows: S6 kinase pathway phospho-S6 level changes – cell-based, A549, cytoblot, luminescence, serum-stimulated, primary screen (AID 1158).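 Further: serum-stimulated A549 lung adenocarcinoma cells; signal is phosphorylated S6 detected by cytoblot immunostaining with HRP secondary.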 Particulars: 5 h, higher = more signal.
Test [18] concerns the target NADPH oxidase 2 (Homo sapiens) (UniProt P04839). In words: compounds shifting NOX2 Amplex Red fluorescence – cell-based, HEK293-NOX2, PMA-stimulated, NOX inhibitor project, primary screen (AID 1159). Further: test concentration not given here. Particulars: 45 min, higher = more signal, called active from +8 up or from −8 down.
The target in test [19] is NADPH oxidase 4 (Homo sapiens) (UniProt Q9NPH5). In words: compounds shifting NOX4 Amplex Red fluorescence – cell-based, HEK293-NOX4, tetracycline-induced, NOX inhibitor project, primary screen (AID 1160). Particulars: HEK293-NOX4, Amplex Red H2O2 fluorescence, 45 min; higher = more signal, called active from +8 up or from −8 down.
Chain of NADPH oxidase 4 (Homo sapiens) (Q9NPH5 whole entry, looked up): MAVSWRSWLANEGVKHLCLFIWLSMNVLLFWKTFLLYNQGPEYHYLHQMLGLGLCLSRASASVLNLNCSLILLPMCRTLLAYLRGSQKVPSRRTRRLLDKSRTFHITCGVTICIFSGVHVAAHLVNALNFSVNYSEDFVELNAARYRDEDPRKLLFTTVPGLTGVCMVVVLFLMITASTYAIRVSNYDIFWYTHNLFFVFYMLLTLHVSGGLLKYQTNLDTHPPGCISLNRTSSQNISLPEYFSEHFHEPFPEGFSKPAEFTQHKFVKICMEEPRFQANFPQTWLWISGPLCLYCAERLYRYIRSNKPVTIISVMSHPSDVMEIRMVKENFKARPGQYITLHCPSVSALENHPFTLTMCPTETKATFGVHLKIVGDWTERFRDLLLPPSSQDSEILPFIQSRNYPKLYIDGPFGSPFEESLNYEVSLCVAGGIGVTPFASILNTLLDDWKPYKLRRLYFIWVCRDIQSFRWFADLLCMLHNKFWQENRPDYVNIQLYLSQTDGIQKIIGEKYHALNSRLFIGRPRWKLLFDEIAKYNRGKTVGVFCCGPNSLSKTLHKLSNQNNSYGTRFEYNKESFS
Test [20] concerns the target NADPH oxidase 5 (Homo sapiens) (UniProt Q96PH1). In words: compounds shifting NOX5 Amplex Red fluorescence – cell-based, HEK293-NOX5, NOX inhibitor project, primary screen (AID 1161). Particulars: HEK293-NOX5, ionomycin, 45 min, higher = more signal.

Chain of NADPH oxidase 5 (Homo sapiens) (Q96PH1 whole entry, looked up): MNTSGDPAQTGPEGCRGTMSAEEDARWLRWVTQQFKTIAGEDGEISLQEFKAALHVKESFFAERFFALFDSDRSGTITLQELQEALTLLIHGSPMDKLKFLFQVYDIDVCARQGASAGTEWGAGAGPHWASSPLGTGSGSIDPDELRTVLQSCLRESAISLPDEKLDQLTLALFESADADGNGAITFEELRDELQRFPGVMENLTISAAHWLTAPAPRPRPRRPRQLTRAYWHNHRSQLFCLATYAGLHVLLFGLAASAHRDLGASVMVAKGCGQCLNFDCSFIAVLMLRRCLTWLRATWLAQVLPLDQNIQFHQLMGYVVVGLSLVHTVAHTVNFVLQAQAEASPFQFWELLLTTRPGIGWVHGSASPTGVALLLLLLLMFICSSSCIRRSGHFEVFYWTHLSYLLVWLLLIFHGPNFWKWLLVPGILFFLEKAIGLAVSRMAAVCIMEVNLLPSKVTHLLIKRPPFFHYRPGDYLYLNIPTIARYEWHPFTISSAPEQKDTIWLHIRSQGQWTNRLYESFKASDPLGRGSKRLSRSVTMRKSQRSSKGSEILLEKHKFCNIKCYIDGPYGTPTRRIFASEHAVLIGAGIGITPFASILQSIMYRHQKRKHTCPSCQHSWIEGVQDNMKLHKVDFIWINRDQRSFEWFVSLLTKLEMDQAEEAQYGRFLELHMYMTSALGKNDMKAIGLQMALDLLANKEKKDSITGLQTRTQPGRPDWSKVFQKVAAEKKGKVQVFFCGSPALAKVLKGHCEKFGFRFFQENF
Chain of NADPH oxidase 2 (Homo sapiens) (P04839 whole entry, looked up): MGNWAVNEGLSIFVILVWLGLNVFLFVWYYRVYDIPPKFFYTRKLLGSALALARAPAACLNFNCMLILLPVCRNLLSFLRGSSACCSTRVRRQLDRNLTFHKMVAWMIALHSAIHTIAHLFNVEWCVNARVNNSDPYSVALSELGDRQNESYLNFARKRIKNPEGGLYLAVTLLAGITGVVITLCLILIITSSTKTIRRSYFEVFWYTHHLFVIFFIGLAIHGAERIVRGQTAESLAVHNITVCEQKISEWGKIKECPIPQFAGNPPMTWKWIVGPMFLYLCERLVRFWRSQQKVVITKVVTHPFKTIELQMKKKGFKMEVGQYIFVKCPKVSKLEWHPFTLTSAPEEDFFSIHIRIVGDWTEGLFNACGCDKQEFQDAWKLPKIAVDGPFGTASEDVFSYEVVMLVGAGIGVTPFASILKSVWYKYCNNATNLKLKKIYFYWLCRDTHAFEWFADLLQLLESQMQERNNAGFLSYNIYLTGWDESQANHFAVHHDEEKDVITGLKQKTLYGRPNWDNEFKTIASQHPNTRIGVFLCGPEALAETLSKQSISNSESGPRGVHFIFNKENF
Chain of Torsin-1A (Homo sapiens) (O14656 whole entry, looked up): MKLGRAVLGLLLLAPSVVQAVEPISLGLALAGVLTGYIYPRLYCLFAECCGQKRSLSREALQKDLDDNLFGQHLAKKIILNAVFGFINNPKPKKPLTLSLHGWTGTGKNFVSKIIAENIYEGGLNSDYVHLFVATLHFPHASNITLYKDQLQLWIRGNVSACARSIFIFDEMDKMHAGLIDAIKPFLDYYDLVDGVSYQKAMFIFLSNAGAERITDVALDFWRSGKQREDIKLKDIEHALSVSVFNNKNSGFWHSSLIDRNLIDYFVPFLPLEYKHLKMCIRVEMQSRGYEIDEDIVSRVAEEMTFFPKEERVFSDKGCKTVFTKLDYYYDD

Regarding `C=CCC(OC(C)=O)[C@@H]1[C@@H](N(Cc2cc3ccccc3o2)C(=O)c2cccc3ccccc23)c2cc(OCCCO)ccc2N1C(=O)c1ccc2ccccc2c1` (stereo not given in full), the composite z-score is 0.316 in test [1]; 0.0823 in [6]; -0.0791 in test [7]; 0.523 in the test with Torsin-1A (Homo sapiens) [8]; 0.132 with Torsin-1A (Homo sapiens) [9]; 0.198 in [10]. In test [12], this compound registered a composite z-score of 0.0931. In addition, the z-score is -0.928 (inactive) in [2]; 0.26 (inactive) in [3]; 3.85 (inactive) in [4]; 0.0746 (inactive) in [5]; -0.546 (inactive) in test [11]; 0.92 (inactive) in test [13]. Moreover, the z-score in test [14] is 0.0881 (inactive); in [15], 0.547 (inactive); in test [16], 0.286 (inactive); in test [17] it was 0.552; in test [18], -0.764 (inactive); in [19], -0.797 (inactive). In addition, the z-score in [20] is -2.19.

On to `COC(=O)c1ccc([C@H](NC(=O)c2ccccc2)[C@]2(C)C[C@H]2C2CCCCC2)cc1`, for which the composite z-score is 0.0477 in test [1]; 1.08 in test [6]; 0.166 in test [7]; -0.435 in the test with Torsin-1A (Homo sapiens) [8]; 0.266 with Torsin-1A (Homo sapiens) [9]; -0.999 in [10]. This compound also gave a composite z-score in [12] of 0.718. Also, the z-score was -1.78 (inactive) in test [2]; -0.718 (inactive) in test [3]; 0.394 (inactive) in [4]; 1.28 (inactive) in [5]; -2.26 (inactive) in [11]; 8.84 (active) in [13]. The z-score in [14] is 1.56 (inactive); in test [15], -0.281 (inactive); in test [16], 0.692 (inactive); in test [17], 0.0094; in [18], 0.0662 (inactive); in test [19] it was -0.602 (inactive). Also, the z-score in test [20] is 1.22.

Consider `CC(C)N1CC=CC23O[C@@H]4C=CCCOC(=O)C4[C@H]2C(=O)N(CCCCCO)[C@@H]3C1=O` (stereo not given in full), for which the composite z-score in test [1] was -0.135; in [6], 1.88; in test [7], -0.224; in the test with Torsin-1A (Homo sapiens) [8], -1.35; with Torsin-1A (Homo sapiens) [9], -1.12; in test [10], 0.0551. This compound displayed a composite z-score in test [12] of -0.0186. Also, the z-score in [2] was 0.317 (inactive); in [3] it was -1.18 (inactive); in test [4], 0.199 (inactive); in test [5], -0.695 (inactive); in [11], 0.952 (inactive); in test [13], 1.42 (inactive). In addition, the z-score in test [14] is 0.261 (inactive); in test [15], 2.21 (inactive); in test [16], 0.455 (inactive); in test [17] it was 1.35; in [18] it was 1.42 (inactive); in [19], 0.356 (inactive). The z-score in [20] is 1.48.

With `CN1C(=O)C2C=CC(C(O)c3ccc(-c4ccccc4)s3)N(Nc3ccccc3)C2C1=O` (stereo not given), the composite z-score in test [1] was -0.24; in test [6] it was 2.23; in [7] it was 0.395; with Torsin-1A (Homo sapiens) [8], 0.0922; with Torsin-1A (Homo sapiens) [9] it was 0.271; in [10], -0.212. In [12], this compound registered a composite z-score of 0.612. The z-score in test [2] was 0.809 (inactive); in [3], -0.46 (inactive); in test [4], 0.429 (inactive); in test [5], -0.666 (inactive); in [11] it was -1.06 (inactive); in test [13] it was 2.55 (inactive). Besides, the z-score in [14] was 1.05 (inactive); in test [15] it was 0.156 (inactive); in [16], 1.29 (inactive); in test [17], -0.857; in test [18] it was -1.21 (inactive); in test [19], -4.15 (inactive). Also, the z-score in [20] was -1.81.

Take `C=C(CCCC)C(=O)CC[C@H](OC(C)=O)c1ccccc1OCCO`: the composite z-score in test [1] was 0.241; in [6] it was -0.478; in [7] it was 0.0902; in the test with Torsin-1A (Homo sapiens) [8], -1.49; with Torsin-1A (Homo sapiens) [9], -0.447; in [10], 1.42. The compound also came in with a composite z-score in test [12] of 0.149. Further, the z-score in test [2] was -4.57 (inactive); in [3], 1.09 (inactive); in test [4], 8.25 (active); in test [5], -0.195 (inactive); in test [11], 0.0371 (inactive); in [13], 5.66 (inactive). The z-score is -0.686 (inactive) in test [14]; 2.15 (inactive) in [15]; -1.83 (inactive) in [16]; 1.68 in [17]; -1.56 (inactive) in test [18]; -0.397 (inactive) in test [19]. Moreover, the z-score in [20] was -2.19.
